# In PubChem BioAssay (NCI):
# Compounds without any hit were thinned out: in the full panel of roughly 83,000, 20% have a hit.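 A percent growth of 40 corresponds to 60% growth inhibition; 0 means no net growth; -100 means all cells died. Active threshold: below 10.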 Values without a mark were called inactive. Active and inactive are the calls of the source.
# Legend:
# Assay in all cases: NCI-60 one-dose screen, 48 h (100 = growth as untreated, 0 = no growth, -100 = all killed)
# Conditions in all cases: 10 µM unless noted
# [1] = test system: DU-145 prostate
# [2] = test system: K-562 leukemia
# [3] = test system: MALME-3M melanoma
# [4] = test system: MDA-MB-231 breast
# [5] = test system: RXF 393 renal
# [6] = test system: SF-268 CNS
# [7] = test system: SF-295 CNS
# [8] = test system: SF-539 CNS
# [9] = test system: UACC-257 melanoma
# [10] = test system: M14 melanoma
# [11] = test system: HCT-15 colon
# [12] = test system: HT29 colon
# [13] = test system: SNB-19 CNS
# [14] = test system: U251 CNS
# [15] = test system: PC-3 prostate
# [16] = test system: SK-MEL-5 melanoma
# [17] = test system: UACC-62 melanoma
# [18] = test system: LOX IMVI melanoma
# [19] = test system: SK-MEL-28 melanoma
# [20] = test system: SNB-75 CNS
SMILES,growth [1] [%],growth [2],growth [3],growth [4],growth [5],growth [6] [%],growth [7] [%],growth [8],growth [9],growth [10],growth [11],growth [12],growth [13] [%],growth [14] [%],growth [15] [%],growth [16] [%],growth [17],growth [18],growth [19],growth [20] [%]
C=C1C(=O)O[C@H]2[C@H]1CC/C(C(=O)NCCOCCOCC(=O)Nc1ccc(OC)c(C(N)=O)c1O)=C\CC[C@@]1(C)O[C@@H]21,101,82.6%,86.9%,100%,59.6%,89.4,104,90.7%,69.4%,99.3%,101%,88.1%,95.1,89.8,97,102,92.6%,95.3%,84.7%,
COc1ccc2c(c1)C(=O)/C(=C/c1ccc(OCC(=O)c3ccc(Cl)cc3)cc1)O2,104,-42.3% (active),80%,68.8%,74.5%,108,73.7,96%,75.1%,83.9%,98.8%,100%,101,80.9,50.9,131,72.2%,40.1%,104%,
C=C1C(=O)O[C@H]2[C@H]1CC/C(COC(=O)CCCC(=O)OC/C1=C/CC[C@@]3(C)O[C@H]3[C@H]3OC(=O)C(=C)[C@@H]3CC1)=C\CC[C@@]1(C)O[C@@H]21,20.8,7.38% (active),-8.44% (active),2.73% (active),-74.2% (active),44.2,78.3,0.465% (active),-39.9% (active),-33.1% (active),4.33% (active),-40% (active),67.6,48,55.2,33.4,-18.7% (active),-70.3% (active),8.77% (active),
CC(C)C(=O)Nc1nc2c(s1)CCCc1ccn(S(=O)(=O)c3ccccc3)c1-2,98.8,73.8%,114%,108%,119%,99.2,90.6,100%,93.7%,96.9%,94%,83.7%,110,102,85.3,93.3,87%,96.9%,106%,
C#CC(=O)/C=C/CCCCCCC#CC(=O)CCC(=O)C#CCCCCCC/C=C/C(=O)C#C,35.3,0.258% (active),-68.3% (active),-6.98% (active),-36.7% (active),22.5,71.7,-34.5% (active),62.9%,-19.2% (active),12.4%,6.4% (active),32,18,12.2,52.8,5.38% (active),-70.2% (active),12.8%,
COc1ccc(-c2nn(-c3ccc(NC(=O)c4cc(C(F)(F)F)cc(C(F)(F)F)c4)cc3)cc2-c2ccncc2)cc1Cl,76.7,29%,95.1%,49.3%,-6.8% (active),68.7,33.1,67.7%,78.8%,40.1%,46%,53.7%,85.7,52.7,45.1,69.1,55.6%,46.4%,79.9%,
CC1CCC(C(C)C)C(NN)C1 (configuration not stated),109,92.2%,112%,108%,115%,107,107,103%,78.6%,102%,104%,77.1%,106,96.3,93.9,102,96.7%,103%,111%,
C[C@H]1C=C(C[C@@H](O)CC#CC#CCCCCC[C@@H](O)[C@H]2CCC(=O)O2)C(=O)O1,109,86.3%,105%,96.4%,103%,110,106,93.1%,91.8%,137%,110%,99.1%,,99.4,111,99.8,95.1%,92.6%,123%,118
